Molecules are shown by their SMILES. The campaign covered roughly 360,000 compounds. About 6,000 (1.7%) were called active. Where a call stands in place of a potency, no number is given. Roughly 8% stayed inconclusive and do not appear here. This is one part of a sample in which actives are shown more often than they occur. The call rests on the fitted dose curve; in most records, active means well fitted cell-killing curve with a large enough effect; inconclusive means small, poorly fitted or top-dose-only effect, or effect the other way; inactive means flat fitted curve, though single readings scatter.
Potency means the concentration at half of the fitted maximal effect.

The nature of the experiment: qHTS for induction of synthetic lethality in tumor cells producing 2HG: qHTS for the HT-1080-NT fibrosarcoma cell line.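 Further: NT is the 2HG producing partner of a matched IDH1 knockdown line; nearly all actives have a fitted effect of over 55% in size.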 The following applies: HT-1080-NT fibrosarcoma viability, CellTiter-Glo ATP luminescence, 48 h; series mostly up to 46.1 µM. In a few lines: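 750 cells/well, RPMI + 5% FBS; 2 h settle, compound pin-transfer, 48 h at 37 degrees C. CellTiter-Glo 10 min RT, luminescence. Normalized to DMSO and media-only wells.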
For orientation: qHTS replaces the single test concentration by a dilution series.
`Cc1cc(C)c2nc(N(CCN(C)C)C(=O)/C=C/c3cccs3)sc2c1`: the Potency result was “inactive”. As for `COc1ccc2c(c1)CCCO[C@]21O[C@H](CCO)C[C@H](O)[C@H]1O`, the entry is “inactive”. As for `CC1(C(=O)Nc2ccc3c(c2)OCCO3)CCN1C(=O)Cc1cc(F)ccc1F` (configuration not stated), the entry is “inactive”; as for `Cc1cc(NC(=O)CCN2CCN(Cc3ccccc3)CC2)ccc1Br`, 20.6 µM (active). Turning to `COCCCn1c(=O)/c(=C/c2ccccc2OC(C)C)s/c1=C(\C#N)C(=O)Nc1ccc(C(=O)O)cc1`, the Potency entry was “inactive”. Turning to `COc1ccc(C(N)c2csc(NC(=O)Nc3cccc(C(F)(F)F)c3)n2)cc1` (configuration not stated), the Potency is 20.6 µM (active). As for `Cc1ccsc1C(=O)OCC(=O)c1cc(C)n(CC2CCCO2)c1C` (configuration not stated), the entry is “inactive”; as for `CN(Cc1c(F)cccc1Cl)C(=O)COC(=O)Cn1cnc2ccccc2c1=O`, “inactive”. Then `CC(=O)Nc1ccc2nc(NC(=O)CS(=O)(=O)c3ccc(F)cc3)sc2c1`, with “inactive”; and `CCc1nc2ccc(C(=O)NC3CCN(Cc4ccccc4)CC3)cn2c1N(CC)CCOC`, with “inactive”; and `C[C@@H]1CN([C@@H](C)CO)S(=O)(=O)c2ccc(C#Cc3cccc(F)c3)cc2O[C@H]1CN(C)S(=O)(=O)c1cn(C)cn1`, with “inactive”. For `CC1(C)CN(CCc2ccccc2)C(=O)[C@H]1CC(=O)Nc1ccc(Br)cc1`, the Potency entry is “inactive”. Then `Cc1ccc(C=O)c([B-](F)(F)F)c1`, with “inactive”; and `CN(Cc1ccccc1)CC(O)COc1ccc(CNCc2cc3ccccc3s2)cc1` (configuration not stated), with 20.6 µM (active). Then `Cc1cc(C)c(-c2c(O)c3ccccc3n(C)c2=O)c(C)c1`, with “inactive”. As for `CC(=O)Nc1ccc(NC(=O)COC(=O)c2ccccc2C(=O)c2ccccc2)cc1`, the entry is “inactive”; as for `Cc1cc(C)n(CC(O)CN(c2ccccc2)S(=O)(=O)c2ccc3ccccc3c2)n1` (configuration not stated), “inactive”; as for `CCOC(=O)[C@]12CCC=C1N(Cc1cccc3ccccc13)C(=O)[C@H](CC(=O)NCc1cccc(C(F)(F)F)c1)C2`, “inactive”. Regarding `CN1C[C@@H](CO)O[C@@H](n2cnc3c(N4CCN(CCO)CC4)ncnc32)C1`, the Potency entry is “inactive”.

Regarding `CCc1nc2c(OCc3ccc(Cl)cc3Cl)cccn2c1N(C)C(=O)C(C)C`, the Potency was 16.4 µM (active). For the compound `COc1ccc(S(=O)(=O)N2CCCCCC2)cc1NC(=O)Cc1ccc(OC)c(OC)c1`, the Potency entry is “inactive”.

Consider `CCc1nc2c(OCCOc3ccccc3)cccn2c1N(C)C(=O)c1ccccc1F`, for which the Potency entry is “inactive”. On to `CCc1nc2ccc(C(=O)Nc3cccc(OC)c3)cn2c1N(CCC(C)C)CCN(C)C`, for which the Potency is 18.4 µM (active).

`CC(NC(=O)c1ccc(N2CCNCC2)c([N+](=O)[O-])c1)C12CC3CC(CC(C3)C1)C2` (configuration not stated): the Potency was 16.4 µM (active). For `Brc1ccc2nc(N3CCCC3)sc2c1`, the Potency entry is “inactive”. As for `COc1ccc(-c2csc(Nc3cccc(C)n3)n2)cc1OC`, the entry is “inactive”. Then `C[C@@H]1CN([C@H](C)CO)C(=O)c2cc(Br)cnc2O[C@@H]1CN(C)Cc1cncnc1`, with “inactive”; and `CCC(c1nnnn1-c1ccc2c(c1)OCCO2)N1CCN(c2ccc(C(F)(F)F)cn2)CC1` (configuration not stated), with “inactive”. As for `CCc1nc2ccc(C(=O)Nc3cc(-c4ccccc4)ccc3OC)cn2c1N(CC)CC(=O)N(C)C`, the entry is “inactive”; as for `CC1(C)OC(=O)C2=C(C[C@@H](C3CC3)O[C@H]2CCc2cccc(Cl)c2)O1`, “inactive”.

For the compound `Cc1cc(C(=O)CCl)c(C)n1CC1COc2ccccc2O1` (configuration not stated), the Potency was 14.6 µM (active).

For the compound `COc1ccc(C(=O)OCC(=O)NCCCc2ccccc2)cc1OC`, the Potency entry is “inactive”.

In the case of `CCCCCCN1CCN(C2CN(Cc3cn(Cc4ccc(F)cc4)nn3)S(=O)(=O)C2)CC1` (configuration not stated), the Potency result is “inactive”.

Regarding `Cc1cccc(C(=O)Nc2nnc(S(=O)(=O)N3CCCCCC3)s2)c1`, the Potency result is “inactive”.

In the case of `Clc1ccc2nc(-c3ccccc3)nc(C(Cl)Cl)c2c1`, the Potency is 4.61 µM (active). Then `COC(=O)N(NC(=O)C(O)(C(C)C)C(C)C)c1ccccc1`, with “inactive”; and `NC(=O)CSc1nnc(NC(=O)c2ccc3ccccc3c2)s1`, with “inactive”; and `CCCCN1CC(C)(C)[C@H](CC(=O)Nc2ccc(Br)cc2)C1=O`, with “inactive”. As for `OC[C@@H]1CN(Cc2ccc(Cl)cc2)C[C@H](n2cnc3c(NCc4ccncc4)ncnc32)O1`, the entry is “inactive”. Then `CCn1cc(CN2CCC(C(=O)Nc3cccc(-c4cccc(Cl)c4)c3)CC2)c(C)n1`, with 20.6 µM (active); and `Cc1ccc(CNC(=O)Nc2nnc([C@H]3C[C@H](O)[C@@H](CO)O3)s2)cc1`, with “inactive”.

With `CN(C)CCNC(=O)/C(=C/c1cccc([N+](=O)[O-])c1)NC(=O)c1ccccc1`, the Potency result was “inactive”. Turning to `COc1cc(C(=O)OCCCN2CCOCC2)cc(OC)c1OC`, the Potency entry is “inactive”. As for `O=C(NCC(O)c1nc2ccccc2[nH]1)c1ccc(Br)cc1` (configuration not stated), the entry is “inactive”.

Consider `COc1ccc(C(=O)Nc2ccccc2C(=O)N/N=C/c2ccc(O)c(OC)c2)cc1`, for which the Potency was 5.8 µM (active). As for `O=C(NCCOc1ccccc1)N1[C@H]2CC[C@@H]1C=C(c1ccc(F)cc1OCc1ccccc1)C2`, the entry is “inactive”; as for `CC(C)(C)Nc1nc(-c2ccccn2)nc2ccccc12`, “inactive”.

Consider `CCc1nc2c(OCC(=O)C(C)(C)C)cccn2c1N(C)C(=O)c1ccccc1F`, for which the Potency entry was “inactive”.

Consider `CN(C)C(=O)c1cccc(-c2cnc3c(NC=O)cc(-c4ccc(C(=O)N5CCOCC5)cc4)cn23)c1`, for which the Potency entry is “inactive”. Then `Cc1cc(C)c(NC(=O)c2oc3ccccc3c2COc2ccccc2)c(C)c1`, with “inactive”; and `O=S(=O)(NCc1cccnc1)c1ccc(Br)s1`, with “inactive”.

Turning to `CCCCCCCCCCOC(=O)Cn1c(COc2cccc(OC)c2)[n+](C)c2ccccc21`, the Potency result is “inactive”. As for `OC[C@@H]1CN(Cc2cccs2)C[C@H](n2cnc3c(NC4CCCC4)ncnc32)O1`, the entry is “inactive”. Then `O=C1NC[C@H](CCCCN2C[C@H](Cc3ccc(O)cc3)N(CCc3ccccc3)C(=O)C2=O)N(CCc2ccccc2)C1=O`, with “inactive”; and `O=C(CCCN1CCc2[nH]c3ccc(F)cc3c2C1)c1ccc(F)cc1`, with 18.4 µM (active); and `CC1(C(=O)NS(=O)(=O)c2ccccc2)CCN1C(=O)Cc1ccc(-c2ccccc2)cc1` (configuration not stated), with “inactive”. Then `COCCCNC(=O)c1ccc(-c2c(C)noc2C)c2ccoc12`, with “inactive”; and `Cc1[nH]c(=O)c(C(=O)/C=C/c2ccccc2)c2c1CCCC2`, with 7.08 µM (active); and `Cc1ccc(C(=O)N2CCCc3ccccc32)c(Cl)c1`, with “inactive”.

Consider `CC1Cc2[nH][nH]c(=O)c2C(C2CC2)O1` (configuration not stated), for which the Potency result was “inactive”.

As for `COC(=O)c1ccc2nc(-c3ccc(Cl)cc3)c(Cc3cccc(F)c3)n2c1`, the Potency entry is “inactive”. Then `COc1ccccc1N1CCN(C(=O)c2ccc(Cl)c(S(=O)(=O)N3CCCC3)c2)CC1`, with “inactive”; and `COC(=O)C1C(=O)c2c([nH]c(C(=O)OCCSC)c2C)CC1C` (configuration not stated), with “inactive”; and `CC1(C(=O)Nc2cccc3cccnc23)CCN1C(=O)CCC1CCCC1` (configuration not stated), with “inactive”. In the case of `Cc1ccc(Cc2c(-c3ccc(Cl)cc3)nc3c4ccccc4ccn23)cc1`, the Potency entry was “inactive”. For `CCOc1ccccc1NC(=O)Cn1nnc(C(=O)NCc2cccs2)c1N`, the Potency was 0.461 µM (active). As to `C=C(C)COc1ccc(-c2n[nH]c(C)c2-c2ccccc2)c(O)c1`, the Potency is 20.6 µM (active).

Consider `Cc1nnsc1S(=O)(=O)Cc1ccccc1Cl`, for which the Potency result was “inactive”. As for `CC(=NNC(=S)N1CCCCCC1)c1ccccn1`, the Potency entry was “inactive”. As to `Cc1cc(OCC(=O)Nc2nccs2)c2c(C)c(C)c(=O)oc2c1`, the Potency entry is “inactive”. Turning to `COc1cccc(CNC(=O)c2n[nH]c3ccccc23)c1`, the Potency entry was “inactive”. Then `Cc1ccc2nc(N(CCN(C)C)C(=O)C3=COCCO3)sc2c1`, with “inactive”.

Regarding `O=C(CN1CCN(Cc2ccccc2)CC1)Nc1ccc(F)c(F)c1`, the Potency result is “inactive”. As for `CCCCCCn1c(=O)n2n(c1=O)C[C@]1(OC(=O)NCc3ccc(OC)c(OC)c3)CN(S(=O)(=O)c3ccc(C)cc3)C[C@]1(O)C2`, the entry is “inactive”. As for `CC[C@@H]1CC2=C(C(=O)OC(C)(C)O2)[C@@H](CC)O1`, the entry is “inactive”. As to `C=CCC[C@@H](CCCCC)OC(=O)/C=C/[C@@H](O)[C@H](O)C[C@H](O)CC=C`, the Potency result was “inactive”.

In the case of `Cc1[nH]n(-c2ccc(Cl)cc2)c(=O)c1/C=N/n1c(C)nc2ccccc2c1=O`, the Potency was 23.1 µM (active). As for `COc1ccccc1-n1c(SCC(=O)Nc2ccc(Cl)cc2)nc(O)c(Cc2ccccc2)c1=O`, the entry is “inactive”. Take `CC1=C/C(=N\OS(=O)(=O)c2ccccc2)C=CC1=O`: the Potency is 20 µM (active). Then `COc1cccc(NC(=O)C2(C)CCN2C(=O)CCC2CCCC2)c1` (configuration not stated), with “inactive”; and `O=C(CCCOc1ccc(Cl)cc1Cl)NNC(=O)C1CCC1`, with “inactive”; and `C=CCC[C@H](CCCCC)OC(=O)/C=C/[C@H](O)[C@@H](O)C[C@@H](O)CC=C`, with “inactive”. As for `Cc1ccc(S(=O)(=O)N2CC3C(=O)C[C@@H](c4ccccc4Cl)N(S(=O)(=O)c4ccc(C)cc4)C3CC2c2ccccc2)cc1` (some centres not stated), the entry is “inactive”; as for `O=C(Nc1nnc(SCc2c(Cl)cccc2Cl)s1)c1cccc([N+](=O)[O-])c1`, “inactive”. Then `CCOC(=O)C1(C)CCCN(C(=O)c2cccc(Cl)c2)C1` (configuration not stated), with “inactive”; and `CCC(C)C(CO)NC(=O)/C=C/[C@H]1O[C@@H](n2cnc3c(NC(=O)c4ccccc4)ncnc32)[C@H](O)[C@@H]1O` (some centres not stated), with “inactive”; and `COc1ccc(-c2nn(-c3ccccc3)cc2C(=O)Nc2nccs2)cc1OC`, with “inactive”.

Take `CC(=O)NN=C(C)c1ccc(NC(=O)C2CC2)cc1`: the Potency entry is “inactive”. As for `C=CC(=O)OCCOCCOCCOCCOC(=O)C=C`, the figure is 20.6 µM (active); as for `NC(=O)CSc1nnc(-c2cccc(S(=O)(=O)N3CCOCC3)c2)o1`, “inactive”; as for `CCCNC(=O)C1(C)CCN(Cc2ccc(Cl)c(Cl)c2)C1` (configuration not stated), “inactive”. As for `CC1(C(=O)NS(=O)(=O)c2ccc(C#N)cc2)CCN1C(=O)c1ccc(C2CCCCC2)cc1` (configuration not stated), the entry is “inactive”. As for `Cc1cc(C(C)(C)C)cc(C)c1N`, the entry is “inactive”. `O=C(NCc1cccc(C(F)(F)F)c1)c1ccc2sc(COCCO)nc2c1`: the Potency result was “inactive”. As for `Cc1noc(C)c1-c1ccc(C(=O)NCc2ccncc2)c2occc12`, the entry is “inactive”; as for `COc1ccc(C(C(=O)NCc2ccccc2)n2c(=O)c(-c3ccccc3)nc3ccccc32)cc1` (configuration not stated), “inactive”; as for `Cc1cc(NC(=O)CCC(=O)N(CC(=O)NC2CCCC2)c2ccc(F)cc2)no1`, “inactive”.

For the origin of these results see PubChem BioAssay AID686970 (National Center for Advancing Translational Sciences (NCATS), 2013).
